ClpP mod = qHTS Assay for Activators of ClpP. ATP-dependent Clp protease proteolytic subunit (Bacillus subtilis (strain 168)), P80244. purified B. subtilis ClpP, FRET peptide cleavage, 20 min. Potency, µM (highest dose often 57.5 µM). 340,000 tested, 1.9% active. AID 651965, 2013; active = well fitted falling curve with a large enough effect; inconclusive = small, poorly fitted or top-dose-only effect; inactive = no such curve, though single readings can be large or run the other way; note: the source files actives as falling curves though it sought activators and does not explain the sign; nearly all actives have a fitted effect of over 65% in size
Target sequence (P80244 whole entry, looked up): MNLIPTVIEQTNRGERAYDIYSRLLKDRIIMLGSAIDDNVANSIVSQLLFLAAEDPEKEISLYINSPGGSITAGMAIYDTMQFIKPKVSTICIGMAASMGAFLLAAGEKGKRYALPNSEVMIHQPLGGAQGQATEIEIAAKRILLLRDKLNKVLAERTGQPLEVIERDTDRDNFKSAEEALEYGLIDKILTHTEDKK
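Buffer: 100 mM Tris/HCl pH8, 100 mM KCl, 0.05% low protease BSA, 2.5% glycerol, 0.01% Tween-20. ClpP 10 microg/mL final; 20 min RT; delta FRET normalized to ADEP and DMSO controls.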
TDP1 cell CPT = DT40-hTDP1 cell growth loss with CPT | chicken DT40 Tdp1-/-;hTDP1 cells + 20 nM CPT, ATP luminescence, 48 h | 420,000 tested, 12% active | AID 686979 | Potency, µM (titrated, usually from 46.2 µM), actives largely listed as inhibitors; note: nearly all actives have a fitted effect of over 55% in size
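Chicken DT40 Tdp1-/- cells stably complemented with human TDP1 were seeded at 400 cells/well in medium containing 20 nM camptothecin, exposed to pin-transferred compounds, and grown at 37 °C for at least 48 hr. Viability was read as ATP luminescence.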
IL1B secr inh = blocks inflammasome-driven IL-1 beta release | THP-1 LPS/ATP IL-1B secretion, AlphaLISA, 16 h; stronger effect = lower value | activity change, % at 57.5 µM | 360,000 tested, 4.7% active | AID 743279; in the data active = activity change below about -50%; inconclusive = mostly about -30% to -49%
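THP-1 cells pretreated 1 hr with compounds (up to 57.5 uM final), then stimulated with LPS (250 ng/mL final) plus ATP (1.25 mM final); secreted IL-1B measured by AlphaLISA after 16 hr, decreased signal indicating inhibition.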
D3 antag = antagonists of human D3 dopamine receptor. max response, negative = inhibition, %. P35462. 360,000 tested, 2.5% active. D3R cells, DiscoveRx beta-arrestin luminescence, antagonist mode; stronger effect = lower value. AID 652054; in the data active = max response below about -50%; inconclusive = no clear call, values can overlap the other calls
Target sequence (P35462 whole entry, looked up): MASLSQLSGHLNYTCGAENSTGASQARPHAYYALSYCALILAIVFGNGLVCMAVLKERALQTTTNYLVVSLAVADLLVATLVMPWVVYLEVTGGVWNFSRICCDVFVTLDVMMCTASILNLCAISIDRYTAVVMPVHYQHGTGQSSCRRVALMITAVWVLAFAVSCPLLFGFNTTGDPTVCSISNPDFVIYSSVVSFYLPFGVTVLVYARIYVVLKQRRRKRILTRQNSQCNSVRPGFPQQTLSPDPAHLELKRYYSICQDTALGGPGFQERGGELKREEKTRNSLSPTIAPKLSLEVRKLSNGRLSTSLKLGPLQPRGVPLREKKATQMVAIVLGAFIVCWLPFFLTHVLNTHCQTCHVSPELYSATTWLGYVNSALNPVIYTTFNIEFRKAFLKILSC
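Cells expressing the human receptor were seeded at 1500 cells/well, incubated overnight at 37 degrees C in 5% CO2, then exposed to library compounds with dopamine controls for 90 minutes at 37 degrees C before luminescent detection.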
TDP1 cell noCPT = qHTS for Inhibitors of human tyrosyl-DNA phosphodiesterase 1 (TDP1): qHTS in cells in absence of CPT; DT40 Tdp1-/- hTDP1 cells, no CPT, ATP luminescence, 48 h; Potency, µM (top dose mostly 46.2 µM), actives largely listed as inhibitors; 420,000 tested, 15% active; AID 686978, 2013; note: nearly all actives have a fitted effect of over 55% in size
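Cells were dispensed at 400 per well, compounds added by pin tool, plates incubated ≥48 hr at 37 °C, then CellTiter-Glo added for 30 min at room temperature before luminescence reading. Line: DT40 Tdp1-/- complemented with hTDP1; camptothecin omitted.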
DRD3 agonist = D3 dopamine receptor (human) agonism | max activation, % | 410,000 tested, 0.58% active | P35462 | D3R DiscoveRx beta-arrestin cells, luminescence, 90 min | AID 652048; in the data active = max activation above about 30%
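Agonist mode: compounds and dopamine controls were applied to plated cells for 90 min at 37 degrees C after an overnight attachment at 1500 cells/well. Luminescent read-out followed 30 - 60 minutes at room temperature with DiscoveRx detection reagent.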
Of the large screens only hits and unclear results are named; the others gave an inactive call. In the library only some 21% were active in any assay of this set; here they are far more common. Unless noted, calls come from the whole dose curve; as a rule, active = well fitted inhibition curve with a large enough effect; inconclusive = small, poorly fitted or top-dose-only effect; inactive = flat fitted curve, though single readings scatter.

O=c1cnc2cnc(Oc3cccc(Cl)c3)nc2n1C1CC1	none (no result: ClpP mod, IL1B secr inh, D3 antag, DRD3 agonist)
CCc1nc2c(OCc3ccc(F)cc3)cccn2c1N(C)C(=O)C(C)C	TDP1 cell noCPT inconclusive
COc1ccc(OC)c(-c2c3cc(O)c(=O)cc-3oc3cc(O)c(O)cc23)c1	TDP1 cell CPT inconclusive, TDP1 cell noCPT inconclusive
CC(C)(COP(=O)(O)OP(=O)(O)OC[C@H]1O[C@@H](n2cnc3c(N)ncnc32)[C@H](O)[C@@H]1OP(=O)(O)O)C(O)C(=O)NCCC(=O)NCCS (stereo partly specified)	TDP1 cell CPT inconclusive, TDP1 cell noCPT inconclusive (no result: ClpP mod, IL1B secr inh, D3 antag)
NC(=O)c1cccc(Nc2nc(C(N)Cc3ccc(C(F)(F)F)cc3)cs2)n1 (stereo unspecified)	TDP1 cell CPT 6.5µM, TDP1 cell noCPT 10µM
O=C(CSc1n[nH]c(-c2ccc(F)cc2)n1)NCCc1ccccc1	TDP1 cell noCPT inconclusive (no result: IL1B secr inh, D3 antag)
CC(C)(CO)NS(=O)(=O)c1ccc2c(c1)C(=NO)c1cc(S(=O)(=O)NC(C)(C)CO)ccc1-2	none
CCN1CCN(c2c(C(=O)c3ccc(OC)cc3)cnc3ccccc23)CC1	none
Cc1c(C(=O)Nc2ccc(F)cc2)c2ccccn2c1CCc1ccncc1	TDP1 cell CPT inconclusive, IL1B secr inh -51.6, TDP1 cell noCPT inconclusive (no result: ClpP mod)
C[C@@H]1CN([C@@H](C)CO)C(=O)CCCn2nncc2CO[C@H]1CN(C)Cc1ccc(Oc2ccccc2)cc1	TDP1 cell CPT inconclusive, TDP1 cell noCPT 16µM
Cc1ccc(C)c(Nc2nc(NCc3ccco3)nc3nccnc23)c1	TDP1 cell CPT inconclusive, TDP1 cell noCPT inconclusive (no result: IL1B secr inh, D3 antag, DRD3 agonist)
O=C(CN1CCc2ccccc21)Nc1ccc2c(c1)OCCCO2	TDP1 cell noCPT inconclusive
O=C(c1ccc(N2CCC(NCCCn3ncc4ccccc43)CC2)cc1)N1CCOCC1	none (no result: ClpP mod, IL1B secr inh, D3 antag, DRD3 agonist)
Cc1nc2c(C)cccc2cc1C(=O)N/N=C/c1cccnc1	TDP1 cell CPT 5.2µM, IL1B secr inh -67, TDP1 cell noCPT 6.5µM
CCCCCCn1ccc(=N)cc1	TDP1 cell CPT 0.206µM, TDP1 cell noCPT 0.206µM
CCc1nc2c(OCCOc3ccc(F)cc3)cccn2c1N(C)C(=O)c1cccs1	TDP1 cell CPT 18µM, TDP1 cell noCPT 10µM
O=C(CN1CCCC1)Nc1ccc(OCc2ccccc2)cc1	IL1B secr inh inconclusive, TDP1 cell noCPT inconclusive
Cc1cc(C)c(S(=O)(=O)c2ccccc2Cl)c(=O)[nH]1	none
CCCNS(=O)(=O)c1cccc(C(=O)OCc2cc(=O)oc3cc(OC)ccc23)c1	TDP1 cell CPT 1µM, TDP1 cell noCPT 1µM (no result: ClpP mod)
Fc1cccc(CCN2C(=S)NC[C@@H]2Cc2ccccc2)c1	TDP1 cell CPT 21µM, TDP1 cell noCPT inconclusive
O=C1CC(c2cccc(Cl)c2)Cc2nc(N3CCOCC3)ncc21 (stereo unspecified)	TDP1 cell CPT inconclusive, TDP1 cell noCPT 20.6µM
Cc1cccc(N(C(=O)c2snc(C(N)=O)c2N)C(C(=O)NCc2ccccc2)c2ccncc2)c1 (stereo unspecified)	TDP1 cell noCPT inconclusive (no result: ClpP mod)
Cc1nn2c(COc3ccc(NC(=O)c4ccccc4Cl)cc3)nnc2c2ccccc12	TDP1 cell CPT 18µM, IL1B secr inh inconclusive, TDP1 cell noCPT 23µM
CC1(C(=O)O)CCCN(C(=O)c2ccc3c(c2)C(C)(C)CCC3(C)C)C1 (stereo unspecified)	none
CCC(=O)N1CCc2cc(OC)c(OC)cc2C1COc1ccccc1OC (stereo unspecified)	TDP1 cell CPT inconclusive, TDP1 cell noCPT inconclusive
COc1ccc2c(COC(=O)c3cccc(S(=O)(=O)NCC(C)C)c3)cc(=O)oc2c1	TDP1 cell CPT inconclusive, TDP1 cell noCPT inconclusive, DRD3 agonist 32 (no result: ClpP mod)
O=C(NCC1CCCO1)C1c2ccccc2C(=O)N1Cc1ccc2c(c1)OCO2 (stereo unspecified)	ClpP mod 22µM
CC1=C(CC(=O)c2ccccc2)C(=O)c2ccccc2C1=O	TDP1 cell CPT 8.2µM, TDP1 cell noCPT 12µM
Cc1ccc(SCc2nc(-c3ccncc3)no2)cc1	TDP1 cell CPT 5.8µM, TDP1 cell noCPT 13µM
CN(C)C(=O)N1CCN(c2nc(-c3ccccc3)cs2)CC1	TDP1 cell CPT inconclusive, TDP1 cell noCPT inconclusive
COc1ccc(N2C(=O)NC3CC2(C)Oc2ccc(Cl)cc23)cc1OC (stereo unspecified)	TDP1 cell CPT 23µM, TDP1 cell noCPT inconclusive
CC(=O)N1CSCC1C(=O)NNS(=O)(=O)c1cccc(C(F)(F)F)c1 (stereo unspecified)	none
COC(=O)[C@@]1(Cc2ccc(F)cc2)[C@H]2c3cc(C(=O)N(C)C)n(Cc4ccc(C)o4)c3C[C@H]2CN1C(=O)c1ccccc1	TDP1 cell CPT 16.4µM, TDP1 cell noCPT 20.6µM
COc1ccc(N2CCC(CNC(=O)Nc3ccccc3)C2)cc1 (stereo unspecified)	TDP1 cell noCPT inconclusive
Cc1ccccc1C1(CC(=O)N2CCOCC2)CC(=O)N(Cc2cccnc2)C1=O (stereo unspecified)	none (no result: ClpP mod, IL1B secr inh, D3 antag, DRD3 agonist)
COc1ccc(-c2nc(CS(=O)CC(=O)NCCCN3CCOCC3)c(C)o2)cc1OC (stereo unspecified)	TDP1 cell CPT inconclusive
O=C(CSc1ncc(S(=O)(=O)c2ccc(Cl)cc2)c(=O)[nH]1)Nc1ccc2c(c1)OCCO2	none (no result: TDP1 cell CPT, IL1B secr inh, D3 antag, TDP1 cell noCPT)
Cc1ccc(CN2CCSc3ccc(C(=O)NCc4ccccn4)cc32)cc1	TDP1 cell CPT inconclusive
Cc1ccc(C)c(N2CCN(C(=O)C(Cc3ccccc3)n3cccc3)CC2)c1 (stereo unspecified)	TDP1 cell CPT 23µM, TDP1 cell noCPT 23µM
Cc1ccc(NC(=O)c2sc3nc(C)cc(C)c3c2N)cc1	TDP1 cell noCPT inconclusive
Cc1ccc(N(CC(=O)NCCc2ccccc2)S(=O)(=O)N(C)C)cc1	TDP1 cell noCPT inconclusive (no result: IL1B secr inh, D3 antag)
Cc1ccc(-c2nnn(CC(=O)Nc3ccccc3N3CCOCC3)n2)cc1	TDP1 cell CPT inconclusive, TDP1 cell noCPT inconclusive
CCOc1ccccc1N(C)C(=O)c1cn(C)c(=O)c2ccccc12	none
CNC(=S)Nc1ccc(C(N)=O)cc1	none (no result: ClpP mod)
c1ccc2c(CCNc3ncnc4nc[nH]c34)c[nH]c2c1	TDP1 cell CPT 6.5µM, TDP1 cell noCPT 12µM
CCOC(=O)c1ccc(N=C2SC(C(=O)Nc3ccccc3)CC(=O)N2C)cc1 (stereo unspecified)	none (no result: IL1B secr inh, D3 antag)
Nc1ncnc2c1ncn2[C@@H]1O[C@H](COS(=O)(=O)O)[C@@H](O)[C@H]1O	TDP1 cell CPT inconclusive, TDP1 cell noCPT 18.4µM
COC(=O)c1c(-c2cccs2)csc1NC(=O)c1cc(OC)c(OC)c(OC)c1	TDP1 cell CPT 9.2µM, TDP1 cell noCPT 5.8µM, DRD3 agonist 36 (no result: IL1B secr inh, D3 antag)
O=C(Cn1cccc1C(=O)c1ccccc1)NCCCN1CCc2ccccc2C1	IL1B secr inh inconclusive, D3 antag inconclusive
CC1CC(C)(C)NC2(CCCC2)N1 (stereo unspecified)	none
O=C(c1ccc(Cl)c([N+](=O)[O-])c1)N(Cc1ccc(F)cc1)C1CCS(=O)(=O)C1 (stereo unspecified)	IL1B secr inh -95, TDP1 cell noCPT inconclusive
CN(CCc1ccccn1)Cc1ccc(Cl)c(Cl)c1	D3 antag -51 (no result: ClpP mod)
Cc1cc2cc(C)c3nnc(SCC(=O)Nc4ccc(S(=O)(=O)N5CCCCC5C)cc4)n3c2cc1C (stereo unspecified)	TDP1 cell CPT inconclusive, TDP1 cell noCPT 10.3µM

Source: PubChem
